Drawing on PubChem BioAssay (NCATS), this text covers Potency for 40 compounds.

The structures appear in SMILES notation. Results filed as inconclusive are left out. Where a call stands in place of a potency, no number is given. Active and inactive are the calls of the source. Calls follow the shape of the dose curve; as a rule, active = well fitted inhibition curve with a large enough effect; inconclusive = small, poorly fitted or top-dose-only effect; inactive = flat fitted curve, though single readings scatter.

This assay deals with Glutathione peroxidase 1 (Homo sapiens) (UniProt P07203). The experiment in a line: Primary qHTS Assay for Inhibitors of Recombinant Selenoprotein Glutathione Peroxidase 1 (GPX1) (AID 1845191). Also: nearly all actives have a fitted effect of over 65% in size. The following applies: recombinant GPX1, GR-coupled NADPH fluorescence, 15 min; series mostly up to 48.8 µM. An excerpt: Assay Provider: Elias S.J. Arner MD PhD.
Chain of Glutathione peroxidase 1 (Homo sapiens) (P07203 whole entry, looked up): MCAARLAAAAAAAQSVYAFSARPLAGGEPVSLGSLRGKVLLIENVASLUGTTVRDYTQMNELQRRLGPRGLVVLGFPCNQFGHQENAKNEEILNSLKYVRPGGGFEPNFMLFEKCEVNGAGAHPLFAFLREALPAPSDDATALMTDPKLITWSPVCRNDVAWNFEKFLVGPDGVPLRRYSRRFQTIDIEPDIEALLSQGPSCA
Department of Medical Biochemistry and Biophysics
Karolinska Institutet, Solna, Stockholm, Sweden
Selenoprotein glutathione peroxidases (GPX), like the ubiquitously expressed GPX1 and the ferroptosis modulator GPX4, enact their antioxidant activities by reducing hydroperoxides using glutathione. […] GPX1 and GPX4 inhibitors have thus shown promise as anti-cancer agents. Existing inhibitors are often promiscuous, or modulate GPX activity only indirectly, so novel direct inhibitors identified through screening against GPX1 and GPX4 could be valuable. Here, we developed optimized glutathione reductase (GR)-coupled GPX assays for the biochemical high-throughput screen (HTS) of almost 12,000 compounds with known mechanisms of action. Initial hits were triaged using a GR counter-screen, assessed for isoform specificity using a separate GPX2 assay, and were assessed for general selenocysteine-targeting activity using a thioredoxin reductase (TXNRD1) assay. With this suite of assays, we identified novel GPX1/GPX2- and GPX4-specific inhibitors and can here present a validated pipeline for future discovery research for selenoprotein-targeting agents.
SEQUENCE No. (e.g., 1, 2, 3, etc.); […] (e.g., Cells, Incubation, Reagent, etc.); VALUE; DESCRIPTION.
1; Reagent 1; 3 uL; GPx1 enzyme or no enzyme control in 1536-well, black, solid Greiner assay plate.
2; Compound; 25 nL; Kalypsis pin tool (Wako USA) equipped with a 1536-well pin head.
3; Incubation; 30 min; room temperature.
4; Reagent 2; 1 uL; 10 nM GPX1, 1 mM GSH, 0.5 mM CHP, 0.5 mM NADPH, 100 nM GR, 0.01% BSA substrate
5; Detection; Fluorescence; ViewLux microplate reader, excitation 340 nm and emission 450 nm.
6; Incubation; 15 min; room temperature.
7; Detection; Fluorescence; ViewLux microplate reader, excitation 340 nm and emission 450 nm.
NOTES (numbers refer to Sequence numbers above)
1. 3 uL of 16.66 nM GPX1 and 0.016% BSA in assay buffer (50 mM Tris-HCl, 2 mM EDTA (pH 7.5), 150 mM NaCl) was added to columns 3-48 of 1536-well assay plates using a BioRAPTR Flying Reagent Dispenser (Let's Go Robotics (LGR), Carlsbad, CA). A no-enzyme control (0.01% BSA in TES assay buffer) was added to columns 1-2.
2. 25 nL of test compounds and DMSO controls were added to each well with a pin tool (Kalypsys).
3. The assay plates were incubated for 30 minutes at room temperature.
4. 1 uL of master mix (500 nM glutathione reductase (GR), 5 mM reduced glutathione (GSH), 2.5 mM NADPH in assay buffer) was added. 1 uL of cumene hydroperoxide (CHP) ([2.5 mM] in 50% EtOH) was then added within 5 minutes to initiate the reaction. Final concentrations were: 10 nM GPX1, 1 mM GSH, 0.5 mM CHP, 0.5 mM NADPH, 100 nM GR, 0.01% BSA.
5. Initial fluorescence readout (t=0) at 340/450 nm was measured using a ViewLux multimodal detector (PerkinElmer, Waltham, MA).
7. Endpoint fluorescence readout (t=15) at 340/450 nm was measured 15 min after room temperature incubation.
A general note: qHTS replaces the single test concentration by a dilution series.
As for `CCCC(=O)OC[C@@H](OC(=O)CCC)[C@@H](OC(=O)CCC)[C@H](Cn1c2nc(=O)[nH]c(=O)c-2nc2cc(C)c(C)cc21)OC(=O)CCC`, the Potency result was “inactive”.
The value for `CCOc1ccc2nc(S(N)(=O)=O)sc2c1` was “inactive”.
For `O=C(c1ccc(OCCCc2cnc[nH]2)cc1)C1CC1`, the Potency result is “inactive”.
In the case of `O=C(c1cc(O)c(O)c([N+](=O)[O-])c1)c1ccccc1F`, the Potency entry is “inactive”.
Regarding `NCCSSCCN`, the Potency entry was “inactive”.
Then `COc1cccc(C(=O)NCCN2CCN(c3ccc(Cl)cc3)CC2)c1`, with “inactive”; and `COCCOc1cc2nc[nH]c(=O)c2cc1OCCOC`, with “inactive”.
On to `Cc1ccc(S(=O)(=O)/C=C/C#N)cc1`, for which the Potency result is “inactive”.
The value for `Nc1nc(SCc2ccc([N+](=O)[O-])cc2)c2ncn([C@@H]3O[C@H](CO)[C@@H](O)[C@H]3O)c2n1` was “inactive”; that for `CC(C)Cc1ccc([C@H](C)C(=O)O)cc1` was “inactive”.
As to `O=C(CCCCCN1CCN(c2ccccc2-c2ccccc2)CC1)NC1CCCc2ccccc21` (stereo not given), the Potency entry is “inactive”.
On to `COC(=O)C1=C(C)NC(C)=C(C(=O)OC)C1c1cccc(NC(=O)NCCCN2CCC(c3cccc(OC)c3)CC2)c1`, for which the Potency result was “inactive”.
The value for `Nc1nc(OCC2CCCCC2)c2[nH]cnc2n1` was “inactive”.
As to `C=C[C@H]1CN2CC[C@@H]1C[C@@H]2[C@@H](O)c1ccnc2ccc(OC)cc12`, the Potency result was “inactive”.
The value for `Cc1onc(-c2c(F)cccc2Cl)c1C(=O)N[C@@H]1C(=O)N2[C@@H]1SC(C)(C)[C@@H]2C(=O)O` was “inactive”.
For `CCNC(=O)[C@H]1O[C@@H](n2cnc3c(N)nc(NCCc4ccc(CCC(=O)O)cc4)nc32)[C@H](O)C1O` (stereo not given in full), the Potency result is “inactive”.
Then `CCCCCCCCCCCCOCCO`, with “inactive”; and `CC[C@H]1OC(=O)[C@H](C)[C@@H](O[C@H]2C[C@@](C)(OC)[C@@H](O)[C@H](C)O2)[C@H](C)[C@@H](O[C@@H]2O[C@H](C)C[C@H](N(C)C)[C@H]2O)[C@](C)(O)C[C@@H](C)C(=O)[C@H](C)[C@@H](O)[C@]1(C)O`, with “inactive”; and `CN(CCCOc1ccc(Cc2ccccc2)cc1)CCC(=O)O`, with “inactive”.
The value for `O=C(O)[C@H](CC(=O)N1C[C@H]2CCCC[C@H]2C1)Cc1ccccc1` was “inactive”.
The value for `O=C1CN(/N=C/c2ccc([N+](=O)[O-])o2)C(=O)N1` was “inactive”; that for `COc1cc(/C=C/C(=O)N2CCN(CC(=O)N3CCCC3)CC2)cc(OC)c1OC` was “inactive”; that for `Nc1ncnc2c1ncn2[C@@H]1O[C@H](COP(=O)(O)CP(=O)(O)OP(=O)(O)O)[C@@H](O)[C@H]1O` was “inactive”.
With `CN(C)C(N)=NCCC[C@H](N)C(=O)O`, the Potency entry is “inactive”.
The value for `COc1ccc(-c2cc(=O)c3c(O)c(OC)c(OC)cc3o2)cc1O` was “inactive”.
The value for `CC[C@@H](C)[C@H]1O[C@]2(CC[C@@H]1C)C[C@@H]1C[C@@H](C/C=C(\C)[C@@H](O[C@H]3C[C@H](OC)[C@@H](O[C@H]4C[C@H](OC)[C@@H](O)[C@H](C)O4)[C@H](C)O3)[C@@H](C)/C=C/C=C3\CO[C@@H]4[C@H](O)C(C)=C[C@@H](C(=O)O1)[C@]34O)O2` was “inactive”; that for `CCCCN(CC)c1nc(C)nc2c1c(C)cn2-c1c(C)cc(C)cc1C` was “inactive”.
Then `O=C(Nc1ccncc1)c1cc([N+](=O)[O-])ccc1Cl`, with “inactive”; and `CC(=O)c1ccc(OCC(=O)N2CCCCC2)cc1`, with “inactive”; and `c1ccc(-c2ccccn2)nc1`, with “inactive”.
Regarding `O=c1[nH]c2cc(C(F)(F)F)ccc2n1-c1cc(C(F)(F)F)ccc1O`, the Potency result is “inactive”.
Regarding `COC(=O)[C@H]1[C@H]2C[C@@H]3c4[nH]c5cc(OC)ccc5c4CCN3C[C@H]2C[C@@H](OC(=O)/C=C/c2cc(OC)c(OC)c(OC)c2)[C@@H]1OC`, the Potency entry was “inactive”.
Then `O=C1NCc2c1c1c3ccccc3[nH]c1c1[nH]c3ccccc3c21`, with “inactive”; and `CC(C(=O)O)c1ccc2c(c1)[nH]c1ccc(Cl)cc12` (stereo not given), with “inactive”.
The value for `Cn1c(=O)c2[nH]c(-c3ccccc3)nc2n(C)c1=O` was “inactive”; that for `Cc1c(C(=O)O)c(O)cc2c1C(=O)c1c(O)c([C@@H]3O[C@H](CO)[C@@H](O)[C@H](O)[C@H]3O)c(O)c(O)c1C2=O` was “inactive”.
With `O=C(O)[C@H](O)[C@@H](O)[C@H](O)[C@H](O)CO`, the Potency entry is “inactive”.
`CCCCCCCCCCCCCCCCCC(=O)OC(CC(=O)O)C[N+](C)(C)C` (stereo not given): the Potency result is “inactive”.
As for `O=C1/C(=C/c2ccsc2)CC/C1=C\c1cccs1`, the Potency result was “inactive”.
The value for `CCCN(CC1CC1)c1nc(C)nc(Nc2c(Cl)cc(Cl)cc2Cl)c1Cl` was “inactive”.
